This note sets out measurements from PubChem BioAssay AID720553 (National Center for Advancing Translational Sciences (NCATS), 2013).

SMILES strings stand for the structures. About 3,300 (0.97%) of roughly 340,000 compounds were called active. What follows is part of a selection rich in actives, with near analogues and random picks from the rest. A number with no mark means an inactive call.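 How the source made its calls: active means maximum activity change below -70%; inconclusive means maximum activity change from -70% to -50%; inactive means maximum activity change above -50%.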
On the % scale 0 is the no-effect control and ±100 the full control effect.

This experiment has as its system Potassium voltage-gated channel subfamily H member 2, brain isoform KCNH2 3.1 (human). The experiment in a line: qHTS for Inhibitors of KCHN2 3.1: Mutant qHTS. Conditions: U2OS KCNH2 3.1, thallium flux FluxOr; active compounds read low. In a few lines:
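Steps: virus added to U2OS suspension (4 h, RT, dark); medium with 10% FBS added, cells plated, 37 C overnight; FluxOr/Red40 loading buffer 45 min RT; stimulation buffer, 2 min kinetic read; rate constant normalized.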
In general terms: In qHTS, concentration-response curves come from the screen itself.
Turning to `Cc1cc2c(cc1C)N(Cc1ccccc1)C1=NCCCN12`, the activity change was -15.2%.
As for `COc1ccc(CC(=O)Nc2c(C(N)=O)oc3ccccc23)cc1`, the activity change is -8.15%.
As to `O=C(OCc1cn([C@@H]2C[C@H](c3ccc(Cl)cc3)N(Cc3cccs3)C[C@H]2O)nn1)c1ccccc1`, the activity change is 6.9%.
As to `CCC(=O)c1ccc(OCC(O)CN2CCN(c3cccc(C(F)(F)F)c3)CC2)cc1` (stereo not drawn), the activity change is -77.4% (active).
With `CC1=C(C(=O)OC2CCCCC2)C(c2ccccc2F)NC(=O)N1` (stereo not drawn), the activity change was 8.03%.
`CCOCCCN(C)C1CCN(C(=O)c2oc3ccccc3c2NC(=O)COc2cccc(C)c2)CC1`: the activity change is -107% (active).
As to `CC(=O)Nc1ccc(C=CC(=O)c2ccc([N+](=O)[O-])cc2)cc1`, the activity change is -4.78%.
Regarding `Cc1[nH]c2ccccc2c1C(=O)C(=O)NCc1nnnn1-c1cccc(F)c1`, the activity change was -6.04%.
On to `Cc1ccc2nc(N(CCN(C)C)C(=O)C3=COCCO3)sc2c1`, for which the activity change is -3.64%.
For `CC(=O)c1ccc(NC(=O)N[C@@H](Cc2ccccc2)C(=O)O)cc1`, the activity change is 0.757%.
To `C#CCN(C[C@H]1[C@H](OC(=O)NC2CCCC2)[C@H](OC(=O)NC2CCCC2)C[C@H]2C(=O)N(c3ccccc3)C(=O)[C@@H]12)S(=O)(=O)c1ccc(C)cc1` belongs -1.45%; to `Cc1ccc(-c2nc3ccc(Cl)cn3c2Cc2ccccc2)cc1`, -5.74%.
Turning to `COc1ccccc1C(=O)NCc1nnc(SC(C)C(=O)Nc2nccs2)n1C` (stereo not drawn), the activity change is -5.02%.
As to `NC1=CC(=O)C(=O)c2cccnc21`, the activity change was -3.65%.
Take `CCCCN(C)CCCNC(=O)c1cc(-c2cccs2)nc2ccccc12`: the activity change is -71.7% (active).
As to `CC1=C(C(=O)N2CCOCC2)CC(CC(=O)NCC2CCCCC2)C(=O)N1Cc1ccc(F)cc1` (stereo not drawn), the activity change was -12.1%.
The figure for `CC1CC(NC(=S)N(C)C)CC(C)(C)C1` (stereo not drawn) is -0.254%; for `O=C(O)CCCN1C(=O)c2ccccc2Sc2ncccc21` it is -3.66%; for `O=C(C[C@H]1C[C@H]2c3cc(NS(=O)(=O)c4ccc(F)cc4)ccc3O[C@H]2[C@H](CO)O1)NCc1cc(F)ccc1F` it is -4.51%.
The figure for `COc1cccc(NC(=O)CN(C)C(=O)c2cc(Cl)nc3ccccc23)c1` is 14.5%; for `Cc1ccc(S(=O)(=O)N2[C@@H](c3cccc(Cl)c3)C(C(=O)O)=CC[C@H]2c2ccc(Cl)c(Cl)c2)cc1` it is -2.17%.
On to `O=C(CN1CCN(C/C=C/c2ccccc2)CC1)Nc1ccc(F)cc1F`, for which the activity change is -107% (active).
`C[C@H]1CN([C@@H](C)CO)C(=O)CCCn2cc(nn2)CO[C@@H]1CN(C)S(=O)(=O)c1ccc(-c2ccccc2)cc1`: the activity change was -9.74%.
With `O=C(c1cc2cc(F)ccc2[nH]1)N1CCN(c2ccc(F)cc2)CC1`, the activity change was -39.9%.
On to `Cc1ccc(C(=O)NC(C)c2ccccc2)cc1Br` (stereo not drawn), for which the activity change is -9.99%.
On to `CNC(=O)NC(=O)C(C)N1CCN(C/C=C/c2ccccc2)CC1` (stereo not drawn), for which the activity change was -32.3%.
On to `CCCC(NC(=O)c1ccccc1)c1nc2ccccc2n1Cc1ccc(C(=O)OC)o1` (stereo not drawn), for which the activity change was -82% (active).
For the molecule `CCOC(=O)C1CCN(Cc2c(C(=O)N3CCOCC3)nc3c(C)cccn23)CC1`, the activity change was -6.64%.
With `O=C1[C@H]2[C@@H](c3ccc(F)cc3)N3C(=O)N(c4ccc(C(F)(F)F)cc4)C(=O)[C@@]3(Cc3ccccc3)[C@H]2C(=O)N1C1CCCCC1`, the activity change is -14.9%.
Take `Cc1ccc(NC(=O)c2ccco2)cc1`: the activity change is 4.6%.
As for `C[C@H]1CN([C@@H](C)CO)S(=O)(=O)c2ccc(-c3cccc(F)c3)cc2O[C@@H]1CN(C)C`, the activity change was -7.52%.
As for `C[C@H]1CN([C@@H](C)CO)C(=O)CCCn2cc(nn2)CO[C@@H]1CN(C)C(=O)Nc1ccccc1`, the activity change was 13.1%.
The figure for `O=C(Nc1nnc(-c2ccccc2)o1)c1cc(-c2cccs2)nc2ccccc12` is -3.38%; for `C[C@H]1Cn2cnc(C(=O)N[C@@H](Cc3c[nH]c4ccccc34)C(=O)OC(C)(C)C)c2C(=O)N1` it is -11.5%; for `O=S1(=O)CCN(Cc2ccccc2)CC1` it is -7.16%.
Take `N#CC1(Nc2ccc3c4c(cccc24)CC3)CCCCC1`: the activity change was 0.638%.
For `Cc1onc(-c2ccccc2)c1-c1nnc(COC(=O)c2ccc(N(C)C)cc2)o1`, the activity change is -2.8%.
The figure for `Cc1ccn(CC(=O)NC2CCCN(Cc3ccccc3F)C2)n1` (stereo not drawn) is 7.86%.
As to `COC(=O)C[C@H]1C[C@@H]2c3cc(NC(=O)Nc4ccccc4)ccc3O[C@@H]2[C@@H](CO)O1`, the activity change was 4.16%.
To `O=C(CN1CCN(CC(=O)Nc2ccc3c(c2)OCO3)CC1)Nc1ccc(F)cc1` belongs -109% (active).
Regarding `O=C(COC(=O)c1cncc(Br)c1)Nc1ccc(S(=O)(=O)N2CCOCC2)cc1`, the activity change was -6.79%.
Turning to `CCn1c(CNC(=O)c2ccccc2)nnc1SCC(=O)N1CCN(c2ccccc2)CC1`, the activity change is -7.37%.
Turning to `CC(C)[C@H](NC(=O)c1ccccc1F)C(=O)Nc1cccc(S(=O)(=O)N2CCOCC2)c1`, the activity change is 9.74%.
For `Cc1ccccc1NC(=O)c1cnn(-c2ccccc2)c1NC(=O)c1ccco1`, the activity change was 11.4%.
`COCOCCn1cc(CN2CCS(=O)(=O)N(Cc3ccc(-c4cccc(N(C)C)c4)cc3)C(CC(C)C)C2=O)nn1` (stereo not drawn): the activity change was -1.27%.
The figure for `c1ccc(Cn2nnc3c(NCC4CC4)ncnc32)cc1` is -1.53%; for `COc1ccc(CN2CN(C(C)C)CSC2=S)cc1` it is -82.5% (active); for `Cc1ccccc1C#CC1=CC(=O)CC(C)(C)C1` it is -7.29%.
In the case of `Nc1nnc(SCC(=O)NCC(=O)Nc2ccc(F)c(F)c2F)s1`, the activity change was -119% (active).
In the case of `CSc1ncc(C(=O)Nc2ccc(C)cc2C)c(C)n1`, the activity change is -183% (active).
For the molecule `CSC1=NN(c2ccccc2)CN(c2ccccc2)N1C`, the activity change was -1.49%.
In the case of `Cc1ccc(-c2ccc(C3=CC(=O)CC(C)(C)C3=O)cc2)cc1`, the activity change was -9.04%.
Take `C[C@H]1CN([C@@H](C)CO)C(=O)CCCn2cc(nn2)CO[C@@H]1CN(C)S(=O)(=O)c1cccc(C#N)c1`: the activity change was -14.5%.
The figure for `Cc1ccc(S(=O)(=O)N2C[C@H]3C(=O)C[C@@H](c4cccc5ccccc45)N(S(=O)(=O)c4ccc(C)cc4)[C@H]3C[C@H]2c2ccc(Cl)cc2)cc1` is 5.42%; for `CC[C@]1(C(=O)OC)[C@H]2C(=O)N(Cc3ccccc3)C(=O)[C@H]2[C@H]2CN=C(SCc3ccc(C#N)cc3)N21` it is 4.34%; for `Cc1cc2cc3n(c2nn1)N=C(Cl)CC3` it is -0.335%.
The figure for `N#CCSc1ccccc1NC(=O)CN1C(=O)NC(CCc2ccccc2)C1=O` (stereo not drawn) is 0.381%.
The figure for `O=C(NCc1nnnn1-c1ccc(Cl)cc1)c1ccc([N+](=O)[O-])o1` is -3.24%; for `N#Cc1ccc(CN2CCN(CC(=O)Nc3ccccc3C(=O)NC3CC3)CC2)cc1` it is -103% (active).
For `CC1CN(C(=O)CCC(=O)NCc2cccnc2)c2ccccc2O1` (stereo not drawn), the activity change is 27.3%.
Take `COCCN1Cc2cccc(C(=O)Nc3ccccc3OC)c2C1=O`: the activity change was -4.17%.
On to `Cc1ccc(C(=O)N/C(=C/C=C/c2ccccc2)C(=O)NCc2ccco2)cc1`, for which the activity change was -38.2%.
For `COc1ccc(S(=O)(=O)N2CCCCC2)cc1C(=O)NC1CCS(=O)(=O)C1` (stereo not drawn), the activity change is 26.3%.
Turning to `CC(=NNC(N)=O)C1CC2CCC1CC2` (stereo not drawn), the activity change is 0.306%.
To `CSCCC(NC(=O)COc1ccccc1)C(=O)OCCOc1ccc(Br)cc1` (stereo not drawn) belongs -21.4%; to `COC(=O)[C@H](Cc1ccccc1)NC(=O)[C@@H]1C[C@H]1[C@@H](NC(=O)OCc1ccccc1)c1ccccc1`, -95.1% (active); to `Cc1cc2oc(=O)cc(CN3CCN(S(=O)(=O)c4cccs4)CC3)c2cc1C(C)C`, -5.54%.
As to `CC(=O)c1ccccc1NC(=O)COC(=O)C1COc2ccccc2O1` (stereo not drawn), the activity change was -5.39%.
`O=C(Nc1ccc2c(c1)nc1n2CCCCC1)c1cc(S(=O)(=O)N2CCOCC2)ccc1Cl`: the activity change is -83.4% (active).
For `C=CCNC(=O)/C(=C\c1cccc([N+](=O)[O-])c1)NC(=O)c1ccccc1`, the activity change was -8.85%.
In the case of `CCCN1Cc2cccc(C(=O)Nc3ccc(S(=O)(=O)N4CCCCCC4)cc3)c2C1=O`, the activity change is -4.68%.
With `Cc1noc(C)c1S(=O)(=O)N(C)C[C@H]1OCCCC[C@@H](C)Oc2ccc(NC(=O)CCCN(C)C)cc2C(=O)N([C@H](C)CO)C[C@@H]1C`, the activity change is 18.2%.
In the case of `CC(NC(=O)c1cc(-c2ccccc2)on1)c1ccccc1` (stereo not drawn), the activity change is -114% (active).
`Cc1ccc(OCc2nnc(SC3CCc4ccccc4C3=O)n2C)cc1` (stereo not drawn): the activity change is -114% (active).
As to `C[C@@H]1CN([C@@H](C)CO)C(=O)c2cc(Br)cnc2O[C@H]1CN(C)Cc1ccc(-c2ccccc2)cc1`, the activity change was -85.7% (active).
For the molecule `Cc1ccccc1NC(=O)Cc1nc(COC(=O)CNC(=O)c2ccc(Cl)cc2Cl)cs1`, the activity change is -9.74%.
Regarding `O=C(C1CCCO1)N1CCN(C(=O)C23CC4CC(CC(C4)C2)C3)CC1` (stereo not drawn), the activity change is 3.39%.
For `CC(Oc1ccc(Cl)cc1)C(=O)Nc1ncccn1` (stereo not drawn), the activity change was 5.84%.
To `O=C(N/C(=C\c1ccc([N+](=O)[O-])cc1)C(=O)N1CCOCC1)c1cccc(Br)c1` belongs -83.4% (active); to `COc1ccc(Nc2ccc3ccccc3c2)cc1`, -0.36%; to `COc1ccc(C(=O)NC2CC2)cc1OC1CCN(C/C=C/c2ccccc2)CC1`, -96.9% (active).
As to `Cn1c(SCC(=O)N2CCCc3ccccc32)nc2ccccc2c1=O`, the activity change was -2.54%.
`Cc1ccccc1Nc1nc(N)nc(CN2CCN(c3ccccn3)CC2)n1`: the activity change is -0.0863%.
